# Laboratory results as given in PubChem BioAssay AID1490 (National Center for Advancing Translational Sciences (NCATS), 2009).
# The whole screen tested about 310,000 compounds, of which about 11,000 (3.5%) were called active. About 4% were inconclusive and are not listed. Only a selection was taken, and actives are over-represented in it overall. Unmarked numbers belong to inactive results. The call rests on the fitted dose curve; in most records, active means well fitted inhibition curve with a large enough effect; inconclusive means small, poorly fitted or top-dose-only effect, or another doubt; inactive means no such curve, though single readings can be large or run the other way.
# Target: 4'-phosphopantetheinyl transferase ffp (Bacillus subtilis) (UniProt Q9F4F7)
# Assay: qHTS Assay for Inhibitors of Bacillus subtilis Sfp phosphopantetheinyl transferase (PPTase);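 further: the enzyme is Sfp with the accession as filed and its product quenches rhodamine fluorescence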;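 on largest response in the series, negative = inhibition: 0% = enzyme reaction without inhibitor and -100% = no enzyme wells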
# Details: Biochemical Sfp PPTase activity
# How it was run: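 Buffer: 50 mM Hepes-Na pH 7.6, 10 mM MgCl2, 0.01% Nonidet P-40, 0.01% BSA. Enzyme 15 nM, pre-exposed to compound 15 min; substrates then added and fluorescence change tracked over 30 min.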
# Potency means the concentration at half of the fitted maximal effect.
SMILES,"largest response in the series, negative = inhibition [%]",Potency
COc1ccc(OC)c(C(c2nnnn2C(C)(C)C)N2CCc3ccccc3C2)c1 (stereo unspecified),6.02,–
S=C(NCc1ccc2c(c1)OCO2)NCc1ccco1,–,39.8 µM (active)
C=C1CCN(C(CC(C)C)C(=O)N2CCOCC2)S(=O)(=O)c2ccccc21 (stereo unspecified),-9.91,–
Cc1nnnn1/C(=C\c1ccccc1)C(=O)OCC(=O)N1CC2(C)CC1CC(C)(C)C2 (stereo unspecified),–,50.1 µM (active)
COc1ccc(C(C)C)cc1S(=O)(=O)Nc1ncn[nH]1,16.1,–
CC1C(=O)C(C)C(c2ccc(O)cc2)NC1c1ccc(O)cc1 (stereo unspecified),4.83,–
Cc1ccc2c(c1)N(CC(=O)NCCc1ccc(Cl)cc1)C(=O)c1cccnc1O2,-4.46,–
Cc1ccc(NC(=O)CCC(=O)c2ccc(Br)cc2)cc1,11.8,–
CCn1c(SCc2ccccc2)nc2c(c1=O)SCC2,11.2,–
Cc1ccccc1-c1nc(N(C)Cc2ccco2)c2ccccc2n1,-22.5,–
COc1ccc(NC(=S)N2CCCC(CO)C2)c(OC)c1 (stereo unspecified),-15.1,–
Cc1ccc(S/C(=N\S(=O)(=O)c2ccc(Cl)cc2)c2ccccc2)cc1,–,56.2 µM (active)
NS(=O)(=O)c1ccc(NC(=S)N2CCCC2)cc1,13.2,–
COc1ccc(-c2nnc3ccc(SCc4ccccc4)nn23)cc1,-4.23,–
COc1ccc(Cn2c(=O)cc(C)[nH]c2=S)cc1,-4.49,–
COc1ccc(/C=C/c2noc(-c3ccccc3OC(C)=O)n2)cc1,-16,–
COC(=O)COc1ccc2c(c1C)O/C(=C\c1ccco1)C2=O,–,50.1 µM (active)
CCOC(=O)c1c(-n2cnnn2)sc(C)c1C,–,35.5 µM (active)
CN(c1ccc(O)cc1)c1nc(-c2cccnc2)cs1,0.24,–
COc1ccc(-c2cc(C(=O)N3CCN(c4ccc(F)cc4)CC3)no2)cc1,8.09,–
O=c1oc2ccccc2c(CNc2ccccc2)c1[N+](=O)[O-],5.08,–
COc1cc(/C=C2/C(=O)ON=C2C)ccc1OCc1ccccc1F,–,56.2 µM (active)
Cc1ccc(OCc2nc3ccccc3n2C)cc1,16.9,–
CCC(C(=O)OC)n1cnc2scc(-c3ccc(C)cc3)c2c1=O (stereo unspecified),6.01,–

SMILES,"largest response in the series, negative = inhibition [%]",Potency
Cc1ccc(OC(=O)c2c(C)nn(-c3ccccc3)c2C)cc1,-5.58,–
Cc1ccc(C)c(S(=O)(=O)Nc2cc(C)on2)c1,10.8,–
CCOC(=O)C1=NO[C@@]2(C=C(Br)C(=O)[C@H]3O[C@H]32)C1,–,31.6 µM (active)
Cc1ccc(S(=O)(=O)Nc2nc3ccccc3nc2N2CCc3ccccc3C2)cc1,9.29,–
COc1cc(/C=C/C(=O)O)cc(S(=O)(=O)Nc2ccccc2C(=O)NCCc2ccccc2)c1OC,13.6,–
COc1ccccc1NC(=O)[C@H](COCc1ccccc1)NC(=O)OC(C)(C)C,14.9,–
COc1ccc(CC(=O)N/N=C/c2cc([N+](=O)[O-])cc(Br)c2O)cc1,23.5,–
CCc1cc(=O)oc2c(C)c(OCC(=O)NCCN3CCOCC3)ccc12,9.5,–
NC(=S)c1ccc(C(N)=S)o1,–,56.2 µM (active)
CCN(CC(=O)N1CCCC1)S(=O)(=O)c1ccc(F)cc1,4.81,–
C[C@@H]1O[C@@H](OC[C@H]2O[C@@H](Oc3cc(O)c4c(c3)O[C@H](c3ccc(O)c(O)c3)CC4=O)[C@H](O)[C@@H](O)[C@@H]2O)[C@H](O)[C@H](O)[C@H]1O,2.86,–
COc1cccc(CC(=O)N2CCc3nc(COc4ccccc4)c4c(c3C2)CO[C@@H](C)C4)c1,-1.37,–
Cc1c(Cl)c([N+](=O)[O-])nn1CC(=O)NCCCN1CCOCC1,1.31,–
COc1ccccc1OCC(O)CN1CCOCC1 (stereo unspecified),15.2,–
CCn1c(SCC(=O)Nc2nccs2)nnc1-c1ccncc1,2.26,–
S=C(NCCc1ccccc1)N1CCCCC1,5.57,–
O=C(NC(=S)Nc1ccccc1C(=O)O)c1ccc(-c2ccc(Br)cc2)o1,–,31.6 µM (active)
COc1ccc(N2C(=O)CC(Sc3n[nH]c(-c4ccc(C)cc4)n3)C2=O)cc1 (stereo unspecified),–,25.1 µM (active)
CN(C)c1nc(=Nc2cccc(Cl)c2)ss1,–,10 µM (active)
Cc1cnc(C(=O)OCc2c(C)cc(C(C)(C)C)cc2C)cn1,-9.1,–
O=C(CSc1ccc(-c2ccco2)nn1)Nc1cccc(F)c1,–,15.8 µM (active)
NC(=O)C1CCN(CC(O)CSc2ccc(F)cc2)CC1 (stereo unspecified),0.977,–
Cc1nnc(NC(=O)/C=C/c2ccco2)s1,–,11.2 µM (active)
COc1ccccc1-c1nnc(NC(=O)c2ccc3ncsc3c2)o1,–,79.4 µM (active)

SMILES,"largest response in the series, negative = inhibition [%]",Potency
Cn1c(CSCC(=O)Nc2ccccc2)nnc1SCc1ccccc1,-1.75,–
O=C(O)c1ccc(/C=C2\SC(=S)N(NC(=O)c3ccc(Br)cc3)C2=O)cc1,-5.87,–
CCOc1cc(C(=S)N2CCOCC2)ccc1OS(=O)(=O)c1ccc(Br)cc1,22.9,–
C/C(=N\Nc1ccc(S(N)(=O)=O)cc1[N+](=O)[O-])c1cccs1,0.687,–
CCCCN(CC)C(=O)C1CCCN(S(=O)(=O)c2cccc3nsnc23)C1 (stereo unspecified),17.1,–
Cc1ccc(/C=N/NC(=O)c2cc3ccccc3cc2O)o1,13.6,–
CN(C)c1ccc(NC(=O)CN2C3CCCC2CC(NC(=O)c2ccccc2)C3)cc1 (stereo unspecified),-10,–
S=c1[nH]nc(-c2ccco2)n1/N=C/c1ccccc1,-17.1,–
Nc1ccc(Nc2ccccc2)cc1,–,56.2 µM (active)
Cc1ccc(S(=O)(=O)N(Cc2ccccc2)c2ccccn2)cc1[N+](=O)[O-],11.4,–
CC1(C)CCc2nc(SCc3ccccc3)c(C#N)cc2C1,-5.3,–
Cc1cccc(C)c1OCC(=O)NC(Cc1c[nH]c2ccccc12)C(=O)O (stereo unspecified),12.2,–
COc1ccc(C(=O)CSc2n[nH]c(N)n2)cc1,–,56.2 µM (active)
N#C/C(=C\c1ccc(N2CCOCC2)o1)C(=O)N1CCOCC1,-13.7,–
COC(CNC(=O)c1ccc2c(c1)ncn2-c1cc(C)cc(C)c1)OC,8.91,–
Nc1cc(N2CCCCCC2)c2nonc2c1[N+](=O)[O-],12.7,–
CC(=O)c1cccc(NC(=O)COc2ccc(S(=O)(=O)N3CCOCC3)cc2)c1,14.4,–
Cc1ccc(NC(=O)O[C@@H]2C(=O)c3cc(Br)ccc3O[C@H]2c2ccc3c(c2)OCO3)cc1Br,-5.42,–
Cc1nc2nc(C)c(NS(=O)(=O)c3ccc(C(C)(C)C)cc3)c(=O)n2[nH]1,14.4,–
Cc1cc(=O)[nH]c(N/N=C/c2ccc3c(c2)OCCO3)n1,–,56.2 µM (active)
Cn1c(SCc2c(F)cccc2Cl)nnc1-c1cnccn1,-5.8,–
O=P(O)(O)OC[C@H](O)CO,16.8,–
COc1ccc2c(c1)O[C@@H](c1ccc3c(c1)OCO3)[C@H](OC(=O)NCCc1ccc(OC)c(OC)c1)C2=O,6.18,–
NS(=O)(=O)c1ccc(CNC(=O)c2cccc(Oc3ccccc3)c2)cc1,5.75,–

SMILES,"largest response in the series, negative = inhibition [%]",Potency
N#CC1=C(N)Oc2[nH]c(=S)[nH]c(=O)c2C12C(=O)Nc1ccccc12 (stereo unspecified),–,39.8 µM (active)
O=C(CCCn1c(SCC(=O)c2ccccc2)nc2ccccc2c1=O)NCC1CCCO1 (stereo unspecified),-21.1,–
Cc1oc2cc3oc(=O)ccc3cc2c1C,6.39,–
CNC(=O)[C@]1(C(F)(F)F)C[C@H](CCc2ccccc2)CCCO1,-10.7,–
COc1ccc(/C=C(/NC(=O)c2ccco2)C(=O)Nc2ccc(C(C)=O)cc2)cc1,0.26,–
CCC(CC)c1nnc(NC(=O)C2CCN(C(=O)c3ccco3)CC2)s1,–,39.8 µM (active)
CCOC(=O)c1csc(CCNC(=O)c2oc3c(Cl)cc(C)cc3c2C)n1,-19.2,–
COc1cc2ccccc2cc1C(=O)Nc1nc(C)c(C(C)=O)s1,-2.33,–
COc1cc(Cl)c(C)cc1NC(=O)CSc1nnc(-c2cccnc2)n1Cc1ccco1,-18.1,–
CCOC(=O)c1c(NC(=S)NC)sc2c1CCCC2,7.02,–
Cc1nc2ccc(NC(=S)N3CCC(C)CC3)cc2nc1C,15.4,–
CC(=O)Nc1ccc(S(=O)(=O)NC2Cc3ccccc3C2)cc1,10.7,–
Cc1ccc(S(=O)(=O)c2c[nH]c3ccc(C)cc3c2=O)cc1,18.3,–
Cc1ccccc1CN1C(=O)c2ccccc2Sc2ccc(C(=O)NCCCN3CCOCC3)cc21,-13.2,–
O=C(COc1nsnc1N1CCOCC1)Nc1ccccc1Cl,10.1,–
CCc1ccc(NC(=O)Cn2nnc(C(=O)NCc3ccc(OC)cc3)c2N)cc1,4.14,–
COc1ccc2[nH]cc(CCNc3ncnc4ccc(-c5ccc(C(=O)N(C)C)cc5)cc34)c2c1,-5.41,–
COc1ccc(CCNC(=O)CCCCCNC(=O)N2CCn3c2nc2ccccc23)cc1OC,4.84,–
CC(C)C(C)NC(=O)COc1nc2ccccc2nc1N(C)C1CCCCC1 (stereo unspecified),-0.152,–
C#CC(CCN1CCCCC1)(OC)c1ccccc1 (stereo unspecified),23.4,–
Cc1ccc(CNC(=O)[C@@H](NC(=O)Cc2ccccc2)C(C)C)cc1,19.7,–
O=C(c1ccc(F)cc1)N1CCCC(C(=O)N2CCCCC2)C1 (stereo unspecified),1.26,–
Cc1cc(C)c2oc(C(=O)Nc3ccc(S(=O)(=O)Nc4nccc(C)n4)cc3)cc(=O)c2c1,13.2,–
CCc1nnc(NC(=O)/C=C/c2ccc(C)o2)s1,1.89,–
